Shown are actives, neighbours in structure and some others; about 7.3% of the full set was active somewhere.
KinaseGlo FLuc = counter-screen: inhibitors of Kinase-Glo firefly luciferase | Q27757 | Kinase-Glo luciferase, ATP luminescence, 8 min | hit rate 0.28% among 200,000 | Potency, µM (series often up to 38.3 µM), for inactives: top-dose activity change, negative = inhibition, actives largely listed as inhibitors; note: % is set by controls: 0 for no effect and ±100 for the full control effect; nearly all actives have a fitted effect of over 60% in size
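Recombinant Kinase-Glo luciferase, 10 uM ATP (linear range), luciferin; imidazole pH 7.2 / KCl / MgCl2 / Tween / BSA buffer; 8 min RT; luminescence.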
NPC1 prom act = activates the NPC1 promoter; hit rate 2.4% among 320,000; AID 485313; Huh7 NPC1 promoter luciferase reporter, 24 h; Potency, µM (series often up to 9.22 µM), inactives show at the top dose activation, most hits filed as activators; note: % of control where 0% means no effect; nearly all actives have a fitted effect of over 60% in size
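In 1536-well qHTS, Huh7 cells harboring an NPC1 promoter–luciferase construct received compound for 24 h; activation was quantified by luminescence following luciferase reagent addition.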
SMN2 splice up = SMN2 splice variant enhancement; Potency, µM (highest dose often 46.1 µM), for inactives: top-dose activity change, positive = activation, most hits filed as activators; HEK293 SMN2-luciferase splicing reporter, luminescence, 30-36 h; hit rate 2.8% among 210,000; note: % of control where 0% means no effect; nearly all actives have a fitted effect of over 55% in size
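HEK293 cells carry an SMN2 […]–luciferase reporter in which exon 7 inclusion puts luciferase in frame. Cells were plated 10-12 h before compound addition, then incubated 30-36 h at 37C. ONE-Glo luminescence was read; sodium butyrate at 4.5 mM final served as control.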
FLuc counter = inhibits or activates purified firefly luciferase, miR-21 counter-screen; purified FLuc, Km substrates, luminescence inhibition; Potency, µM (titrated, usually from 57.5 µM), for the others: top-dose activity change, negative = inhibition, actives largely listed as inhibitors; hit rate 6.9% among 360,000;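 note: plate controls were vehicle for no effect and reference inhibitor for full effect; nearly all actives have a fitted effect of over 55% in size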
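Biochemical qHTS of compounds, final roughly 60 µM downward over six points, against 10 nM purified firefly luciferase using Km concentrations of substrates (10 uM D-luciferin, 10 uM ATP) in Tris acetate pH 7.5 buffer; luminescence output.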
Rab9 prom act = activates the Rab9 promoter; Huh7 Rab9 promoter-luciferase reporter, luminescence, 24 h; Potency, µM (titrated, usually from 9.22 µM), without a hit: at the highest dose activation, negative = inhibition, usual class: activators; hit rate 2.8% among 320,000; AID 485297; note: % of control where 0% means no effect; nearly all actives have a fitted effect of over 60% in size
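Using Huh7 cells stably transfected with Rab9 promoter–luciferase, compounds were incubated 24 h at 37 °C, 5% CO2; luciferase luminescence was read 10 min after reagent addition.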
ELG1 genotoxic = induces genotoxicity in HEK293T cells with luciferase-tagged ELG1. HEK293T ELG1-luciferase reporter, luminescence, 16 h. Potency, µM (titrated, usually from 46 µM), for the others: at the highest dose activity change, positive = activation, actives largely listed as activators. hit rate 1.3% among 330,000. AID 504466; note: % of control where 0% means no effect; nearly all actives have a fitted effect of over 60% in size
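Step 1: seed 2,000 HEK293T ELG1-luciferase cells per well. Step 2: add compound or DMSO, incubate 16 hr at 37 °C. Step 3: ONE-Glo, 30 min at room temperature, read luminescence.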
* marks the source's active call; other numbers are inactive results; ? = inconclusive; / = no result shown; [ ] = dose if it differs, or a comment. Calls come from the whole dose curve; as a rule, active = well fitted curve in the direction sought with a large enough effect; inconclusive = small, poorly fitted or top-dose-only effect, or another doubt; inactive = no such curve, though single readings can be large; an effect the other way counts as inactive or inconclusive. Potency is the fitted concentration of half-maximal effect.

SMILES | KinaseGlo FLuc | NPC1 prom act | SMN2 splice up | FLuc counter | Rab9 prom act | ELG1 genotoxic
C[C@@]12Cc3cnc(-c4ccccc4)nc3C[C@@H]1CC[C@@H]1[C@H]3CC[C@@](C)(O)[C@]3(C)CC[C@@H]12 | -3%[7.66 µM] | / | 6%[9.22 µM] | / | / | /
CN1CCc2cc3c(c4c2C1Cc1ccccc1-4)OCO3 (stereo not given) | / | 9% | / | -1% | 6.3µM* | -6%
c1cncc(CNc2cc(-c3ccc4c(c3)OCO4)ncn2)c1 | -20% | / | 10µM* | / | / | /
CSCC[C@@H](N)P(C)(=O)O | -7%[7.66 µM] | / | -3%[9.22 µM] | / | / | /
CN(C)CS/C(N)=N/[C@H](O)C(Cl)(Cl)Cl | -1%[7.66 µM] | / | 11%[9.22 µM] | / | / | /
Cc1cc(C(=O)Nc2ccc(CC(=O)O)cc2)c(C)o1 | / | -8% | / | 11µM* | 3% | 0%
COc1ccc(C/C(=N\OC(C)=O)c2ccc(OC)cc2)cc1 | / | 14% | / | 0.6µM* | 15% | 1%
Cc1ccc(-c2nc3ccccc3c(=O)n2-c2ccncc2)cc1 | 1% | -1% | -8% | -1% | 10% | 0%
CC(C)(C)C(=O)c1cn(CC(=O)NCc2ccco2)c2ccccc12 | 0% | ? | 14µM* | ? | 3.2µM* | ?
OCC[n+]1c2ccccc2nc2ccc(N3CCOCC3)cc21 | / | -3% | / | 27µM* | -4% | -10%
CC(C)(COCC1CO1)COCC1CO1 (stereo not given) | / | / | -5% | / | / | /
CC(C)(C)c1ccc(C(=O)NC(=S)Nn2cnnc2)cc1 | / | 20% | / | 19µM* | 23% | 1%
CCOc1ccc(NC(=O)c2cccn(Cc3cccc(Cl)c3)c2=O)cc1 | / | / | / | 17µM* | / | /
c1ccc(OCCSc2nc3ccccc3[nH]2)cc1 | 1% | ? | ? | 17µM* | 29% | 13%
O=C(c1ccc(F)cc1)C(Cc1ccccc1)N1CCCCC1 (stereo not given) | 0% | 16% | 29% | 19µM* | ? | 16%

Source: PubChem
